In the library only some 6.6% were active in any assay of this set; here they are far more common.
HT1080 IDH1KD tx: qHTS for induction of synthetic lethality in tumor cells producing 2HG: qHTS for the HT-1080-IDH1KD cell line; AID 686971, 2013; 360,000 tested, 2% active; HT-1080 IDH1 knockdown viability, ATP luminescence, 48 h; Potency, µM (top dose mostly 46.1 µM), hits mostly cytotoxic
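In this qHTS, HT-1080 cells depleted of IDH1 are exposed for 48 h at 37 °C to compound titrations. Toxicity is scored from CellTiter-Glo luminescence, with DMSO as full viability and medium alone as none.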
HT1080NT lethal: qHTS for induction of synthetic lethality in tumor cells producing 2HG: qHTS for the HT-1080-NT fibrosarcoma cell line. AID 686970, 2013. HT-1080-NT fibrosarcoma viability, CellTiter-Glo ATP luminescence, 48 h. Potency, µM (top dose mostly 46.1 µM), usual class: cytotoxic. 360,000 tested, 1.6% active;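 further: NT is the 2HG producing partner of a matched IDH1 knockdown line; nearly all actives have a fitted effect of over 55% in size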
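Fibrosarcoma NT cells, 750 per well in 5% FBS RPMI, were exposed to compound for 48 hours. Viability: CellTiter-Glo luminescence.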
KB-3-1 cytotox: qHTS assay for MDR1-selective chemotherapeutics: Primary screen using the parental adenocarcinoma cell KB-3-1; KB-3-1 viability, CellTiter-Glo ATP luminescence, 72 h; Potency, µM (top dose mostly 46.1 µM), most hits filed as cytotoxic; 400,000 tested, 1.4% active; AID 1347075, 2019; further: nearly all actives have a fitted effect of over 60% in size
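Multi-concentration cytotoxicity screen in KB-3-1 cells grown in DMEM lacking phenol red with 10% FBS. After 72 h at 37 °C with compound, ATP-dependent luminescence was recorded.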
TGFb inhibitor: qHTS for Inhibitors of TGF-b | AID 588855, 2011 | HepG2 CAGA-GFP TGF-b/SMAD3 reporter, GFP fluorescence, 18 h; TGF-beta stimulated, 500 pg/mL final | Potency, µM (top dose mostly 46.1 µM), actives largely listed as inhibitors | 410,000 tested, 1.2% active; further: nearly all actives have a fitted effect of over 65% in size
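Inhibition of TGF-beta-driven CAGA-GFP reporter expression in HEPG2 cells is measured by cellular GFP fluorescence after 18 h stimulation with 500 pg/mL recombinant TGF-beta in 1% FBS medium at 37 degrees C.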
KB-V1 MDR tox: qHTS assay for MDR1-selective chemotherapeutics: Primary screen using the drug-selected MDR subline cells KB-V1. KB-V1 MDR cells viability, CellTiter-Glo, 72 h. Potency, µM (top dose mostly 46.1 µM), most hits filed as cytotoxic. 400,000 tested, 3.4% active; further: nearly all actives have a fitted effect of over 60% in size
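In this primary screen, KB-V1 cells overexpressing P-gp are incubated with library compounds (lowest to highest concentration) for 72 h at 37 degrees C before a luminescent ATP viability read.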
HepG2 viability: qHTS for Inhibitors of TGF-b: Cytotox Counterscreen. HepG2 CAGA-GFP viability, ATP luminescence, 18 h. Potency, µM (top dose mostly 46.1 µM), most hits filed as cytotoxic. 410,000 tested, 0.76% active
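HepG2 CAGA-GFP cells (1000/well, DMEM with 1% FBS) received compound, then TGF-beta at 500 pg/mL final, and were incubated 18 hours at 37 degrees C. Viability was read by CellTiter-Glo luminescence. Media-only wells were set as complete cell-killing and DMSO as no toxicity.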
A number is an active result; i = inactive; ? = inconclusive; nt = not tested or not shown. The call rests on the fitted dose curve; in most records, active means well fitted curve in the direction sought with a large enough effect; inconclusive means small, poorly fitted or top-dose-only effect, or another doubt; inactive means no such curve, though single readings can be large; an effect the other way counts as inactive or inconclusive.

SMILES | HT1080 IDH1KD tx | HT1080NT lethal | KB-3-1 cytotox | TGFb inhibitor | KB-V1 MDR tox | HepG2 viability
Cc1cc(=O)n(CC(=O)N2CCN(c3ccc(F)cc3)CC2)c2c1c(C)nn2C | nt | nt | i | 7.08µM | i | i
CCN(C(=O)Cn1c(=O)n(CCCS(=O)(=O)C2CCCCC2)c(=O)c2ccccc21)c1cccc(C)c1 | nt | nt | i | i | i | i
CCOC(=O)N1CCN(C(=O)c2ccc3c(=O)n(CCOC)c(=O)[nH]c3c2)CC1 | i | i | i | i | ? | i
CCOC(=O)c1sc2ccccc2c1S(=O)(=O)N1CCN(c2cc(C)ccc2C)CC1 | nt | nt | i | i | i | i
Clc1ccccc1CSc1nc(NCCc2ccccc2)c2ccccc2n1 | nt | nt | nt | i | nt | i
N#CC1=C(N)N(c2ccccc2)C2=C(C(=O)CCC2)C1c1ccsc1 (centres undefined) | ? | 11µM | i | i | ? | i
O=c1c2ccccc2sc2nc(CCl)nn12 | 4.61µM | 6.51µM | 6.51µM | ? | ? | i
COc1cc2c(NC3CCN(C)CC3)nc(N3CCCN(C)CC3)nc2cc1OCCCN1CCCCC1 | nt | nt | ? | ? | i | i
Cc1coc2c(C)c3oc(=O)c(CCC(=O)NCCc4ccc(Cl)cc4)c(C)c3cc12 | nt | nt | nt | i | nt | i
c1coc(-c2nn3c(Cn4nnc5ccccc54)nnc3s2)c1 | i | i | i | i | 13µM | i
COc1cc(CN(C(=O)COc2ccc(Br)cc2)c2ccccn2)cc(OC)c1OC | nt | nt | i | i | i | i
CN1CCCC1CCOC(C)(c1ccccc1)c1ccc(Cl)cc1 (centres undefined) | ? | 16µM | i | ? | ? | 11µM
COc1c(C)cccc1C(=O)Nc1cccc2ccc(C)nc12 | nt | nt | i | i | i | i
O=S(=O)(c1ccc2oc3ccccc3c2c1)N1CCOCC1 | i | i | i | ? | 16µM | i
Cc1ccccc1CNC(=O)c1ccc2nc(SCc3ccc(F)cc3)n(C)c2c1 | nt | nt | i | i | i | i
COc1ccc(CNCc2ccc3c(c2)n(C)c(=O)n3C)cc1 | nt | nt | i | i | i | i
CCOc1ccc(C2=CSC3=NCCN23)cc1 | i | i | i | i | i | i
O=S1(=O)N=C(Sc2cccc3cccnc23)c2ccccc21 | nt | nt | 9.2µM | nt | ? | nt
COc1ccc(S(=O)(=O)N2CCN(C(=O)/C=C/c3ccco3)CC2)cc1 | i | i | i | i | i | i
CCOC(=O)c1cnc2c(OC)cccc2c1Nc1ccc2c(c1)OCCO2 | i | i | ? | i | 13µM | i
COc1cc(/C=C2\C(=O)ON=C2c2ccccc2)cc(Br)c1O | ? | 16.4µM | ? | ? | ? | i
OC[C@@H]1CN(Cc2ccccc2)C[C@H](n2cnc3c(NCc4ccco4)ncnc32)O1 | i | i | i | i | i | i
O=C(CCl)N1c2ccccc2SCC1c1ccccc1 (centres undefined) | 5.8µM | 4.61µM | ? | ? | i | i
CCC(NC(=O)CCCc1ccccc1)c1ccccc1 (centres undefined) | i | i | i | i | 18.4µM | i
O=C(CCNC(=O)c1ccc(Cl)cc1)NCc1ccco1 | i | i | i | i | i | i
SMILES | HT1080 IDH1KD tx | HT1080NT lethal | KB-3-1 cytotox | TGFb inhibitor | KB-V1 MDR tox | HepG2 viability
CCS(=O)(=O)c1oc(-c2ccc(F)cc2)nc1S(=O)(=O)c1ccc(Br)cc1 | nt | nt | nt | 2.8µM | nt | 3.5µM
CCOC(=O)c1cc(-c2ccccc2)n(CCCC(=O)Nc2ccc(C)cc2Cl)c1C | nt | nt | i | i | i | i
Cc1ccc2nsnc2c1NC(=O)CCl | ? | ? | i | i | i | i
O=C(Nc1nc2ccc(F)cc2s1)c1cccc(S(=O)(=O)N2CCc3ccccc32)c1 | i | i | ? | i | 2.9µM | i
COCCN1C[C@@H](CO)O[C@@H](n2cnc3c(NCc4ccco4)ncnc32)C1 | i | ? | i | i | i | i
COc1ccc2c(c1)[n+](=O)c(C(C)=O)c(C)n2[O-] | i | i | i | i | i | i
CCCC1(CCC)NC(=O)N(CC(=O)N2CCc3ccccc32)C1=O | i | i | i | i | 16µM | i
Oc1[nH]c2ccccc2c1C=Nc1ccc2c(c1)OCCO2 | i | i | i | i | 16µM | i
COc1cc(C(=O)Nc2nnc(CC(C)(C)C)s2)c([N+](=O)[O-])cc1OC | i | i | i | i | 21µM | i
Cc1ccc(/C=C2/SC(=S)N(CCCC(=O)Nc3ccc(O)cc3)C2=O)cc1 | 21µM | 16µM | ? | ? | ? | i
COc1ccc(CCNC(=O)c2ccc3c(c2)N(Cc2ccccc2C)C(=O)c2ccccc2S3)cc1OC | nt | nt | nt | i | nt | i
Cc1cccc(CN2C(=O)[C@@H]3Cc4c([nH]c5ccccc45)C(C)(C)N3C2=O)c1 | nt | nt | ? | ? | ? | i
C/C=C(/C)C(=O)O[C@@H]1c2c(ccc3ccc(=O)oc23)O[C@@H]1C(C)(C)OC(=O)/C(C)=C\C | ? | ? | ? | ? | 6.5µM | i
CCOC(=O)c1cc(-c2ccc(C)cc2)n(CC(=O)Nc2ccccc2F)c1C | nt | nt | i | i | ? | i
Cc1sc2nc(SCC(=O)NCCO)n(C)c(=O)c2c1C | i | i | i | i | ? | i
Cc1cc(C)c(NS(=O)(=O)c2cccc3cccnc23)c(C)c1 | i | i | i | i | i | i
Cc1cc(=O)[nH]c2nnc(SCc3cccc(C(F)(F)F)c3)n12 | nt | nt | nt | i | nt | i
CCn1ncc(Br)c1C(=O)Nc1cc([N+](=O)[O-])ccc1C | i | i | ? | i | 16.4µM | i
Cc1cccc(N2CCN(C(=O)Cn3c(=O)c4cccn4c4ccc(F)cc43)CC2C)c1 (centres undefined) | nt | nt | nt | i | nt | i
CCOc1cc(C)c(C(C)C)cc1S(=O)(=O)NCc1ccccn1 | i | i | i | i | 9.2µM | i
COc1ccc(N2CCN(C(=O)C3CCCN(S(=O)(=O)c4ccc5c(c4)oc(=O)n5C)C3)CC2)cc1 (centres undefined) | i | i | i | i | i | i
COC(=O)c1ccccc1C(=O)c1c(C)cc(C)cc1C | i | i | nt | nt | i | nt
Cc1ccc(CCNC(=O)CCCn2c(=O)c3ccccc3n(CC(=O)Nc3cc(Cl)ccc3C)c2=O)cc1 | nt | nt | i | ? | i | i
Cn1c(=O)n(C)c2cc([N+](=O)[O-])c(N3CCN(C(=O)c4ccccc4Cl)CC3)cc21 | i | ? | 23µM | i | 16µM | i
C(=C\c1ccnc2ccccc12)/c1cccs1 | nt | nt | i | ? | ? | i
